Screening results from PubChem.
CHRM1 PAM: positive allosteric modulators of human M1 muscarinic receptor; activation, % at 3 µM; 0.088% of 360,000 active; P11229; CHO-K1 hM1, Fluo-8 calcium fluorescence, ACh EC20; 0% = ACh EC20, 100% = maximal ACh; in the data active = activation above about 19%, passing the limit was not always enough
Target sequence (P11229 whole entry, looked up): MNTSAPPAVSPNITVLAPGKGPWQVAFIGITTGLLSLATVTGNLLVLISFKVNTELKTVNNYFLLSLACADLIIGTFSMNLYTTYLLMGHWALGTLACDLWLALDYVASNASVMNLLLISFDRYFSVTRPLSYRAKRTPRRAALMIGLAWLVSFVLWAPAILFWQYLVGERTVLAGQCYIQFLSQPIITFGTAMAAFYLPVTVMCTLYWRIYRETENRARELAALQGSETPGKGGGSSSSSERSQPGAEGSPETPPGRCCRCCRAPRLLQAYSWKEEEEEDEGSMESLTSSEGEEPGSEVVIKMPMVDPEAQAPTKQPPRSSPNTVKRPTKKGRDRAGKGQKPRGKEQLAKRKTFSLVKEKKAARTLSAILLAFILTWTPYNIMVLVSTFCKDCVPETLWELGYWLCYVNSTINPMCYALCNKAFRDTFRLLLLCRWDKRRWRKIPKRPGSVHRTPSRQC
CHO-K1 Ca PAM: counter-screen for M1 PAMs: effect in parental CHO-K1 cells; activation, % at 3 µM; 0.02% of 360,000 active; ATP EC20, Fluo-8 calcium fluorescence; 0% at ATP EC20, 100% at ATP max;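 active = activation above the run cutoff, the mean activation of all test compounds plus 3 SD, cut at about 40% in these data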;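 also: peak over basal fluorescence ratio in a 140 s read after ATP addition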
M1 antag: antagonists of human M1 muscarinic receptor; 1.3% of 360,000 active; CHO-K1 hM1, Fluo-8 calcium fluorescence, ACh EC80 antagonist; P11229; inhibition, % at 3 µM;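 active = percent inhibition above its own plate's cutoff, namely the mean of that plate's compound wells plus 3 SD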;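 also: peak over basal fluorescence ratio during 140 s after agonist addition; 0% = ACh EC80 plus DMSO and 100% = DMSO alone without agonist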
M1 ag: human M1 muscarinic receptor agonism | activation, % at 3 µM | CHO-K1 hM1, Fluo-8 calcium fluorescence, agonist mode; 0% DMSO, 100% acetylcholine EC100 | AID 588814 | P11229 | 0.33% of 360,000 active;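 active = activation above the run's mean compound activation plus 3 SD, cut at about 16% in these data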;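 also: peak over basal fluorescence ratio within a 140 s kinetic read after compound addition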
CHO-K1 Ca antag: nonselective inhibitor or artifact in parental CHO-K1 cells | ATP-induced calcium, Fluo-8 fluorescence | inhibition, % at 3 µM | 0.6% of 360,000 active | AID 602250;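 active = inhibition above a per-plate cutoff, the plate's mean sample inhibition plus 3 SD, cut at about 24% in these data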;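 also: 0% = DMSO plus EC80 ATP and 100% = DMSO alone without ATP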
M1 ag parental: nonselective activator or artifact in parental CHO-K1 cells; Fluo-8 calcium fluorescence; scaled to maximal ATP response, vehicle zero; activation, % at 3 µM; 0.48% of 360,000 active; AID 602248; in the data active = activation above about 15%;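 also: untransfected CHO-K1 host cells lacking M1 receptor as counterscreen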
* hit, by the source's call. A selection: hits, their analogues and other compounds. The true share with any hit is near 2.4%.

`CCN=C(NCC)SC1CC(=O)N(c2cccc(OC)c2)C1=O` (configuration not stated) gave CHRM1 PAM -14, CHO-K1 Ca PAM 9, M1 antag 32*, M1 ag 0, CHO-K1 Ca antag -6 and M1 ag parental 8.
`CC1CCCCC1NS(=O)(=O)c1ccc(S(=O)(=O)N2CCCC2)cc1` (configuration not stated) gave CHRM1 PAM -15, CHO-K1 Ca PAM -13, M1 antag 9, M1 ag -5, CHO-K1 Ca antag 2 and M1 ag parental 2.
Screening CCCCN1Cc2ccccc2Oc2cc(Br)ccc2S1(=O)=O returned CHRM1 PAM 26*, CHO-K1 Ca PAM 12, M1 antag -16, M1 ag 31*, CHO-K1 Ca antag -27 and M1 ag parental 0.
For COc1cccc(C2=NOC(C(=O)NCc3cccs3)C2)c1 (configuration not stated) the results were CHRM1 PAM 7, CHO-K1 Ca PAM 2, M1 antag -10, M1 ag 0, CHO-K1 Ca antag 2 and M1 ag parental 2.
`COc1cccc(NC(=O)Nc2ccncc2)c1` gave CHRM1 PAM 5, CHO-K1 Ca PAM 10, M1 antag -2, M1 ag -2, CHO-K1 Ca antag -1 and M1 ag parental 1.
Screening O=C1NN=C2CCCCCCC12 (configuration not stated) returned CHRM1 PAM -29, CHO-K1 Ca PAM 9, M1 antag 98*, M1 ag -7, CHO-K1 Ca antag -1 and M1 ag parental 0.
CCCCCCCCn1c2c(c(=N)c3ccccc31)CCC2 was read as CHRM1 PAM -27, CHO-K1 Ca PAM -7, M1 antag 47*, M1 ag -6, CHO-K1 Ca antag 31* and M1 ag parental 8.
COc1ccc(CNC(=O)Cc2c(C(=O)O)[nH]c3ccccc23)cc1 was read as CHRM1 PAM 9, CHO-K1 Ca PAM 25, M1 antag -26, M1 ag -2, CHO-K1 Ca antag -7 and M1 ag parental 4.
Screening COc1ccc(C=C2SC(=S)NC2=O)c(OC)c1OC returned CHRM1 PAM 4, CHO-K1 Ca PAM 18, M1 antag -10, M1 ag 2, CHO-K1 Ca antag -14 and M1 ag parental 1.
Screening Cc1cc(C)c(S(=O)(=O)Cc2ccc(Cl)cc2)c(=O)[nH]1 returned CHRM1 PAM 2, CHO-K1 Ca PAM 18, M1 antag 5, M1 ag -3, CHO-K1 Ca antag 5 and M1 ag parental -1.
Screening CCCCC[C@@H]1[C@@H]2C(=C(OCC)C[C@@H]3C(=O)N(c4ccccc4)C(=O)[C@H]23)[C@H](c2ccccc2)N1S(=O)(=O)c1ccc(C)cc1 returned CHRM1 PAM 5, CHO-K1 Ca PAM -1, M1 antag -5, M1 ag 5, CHO-K1 Ca antag 25* and M1 ag parental 0.
CC(=O)c1c(C)[nH]c(C(=O)OCc2ccc([N+](=O)[O-])cc2)c1C was read as CHRM1 PAM 2, CHO-K1 Ca PAM 12, M1 antag -2, M1 ag -2, CHO-K1 Ca antag -13 and M1 ag parental 10.
Screening Cn1cc(CN2CCCC(C(=O)c3ccc(-c4ccccc4)c(F)c3)C2)cn1 (configuration not stated) returned CHRM1 PAM -29, CHO-K1 Ca PAM 30, M1 antag 28*, M1 ag -12, CHO-K1 Ca antag -13 and M1 ag parental 6.
Screening O=c1oc2ccccc2c(Nc2ccccc2O)c1[N+](=O)[O-] returned CHRM1 PAM 4, CHO-K1 Ca PAM 6, M1 antag -9, M1 ag -7, CHO-K1 Ca antag 3 and M1 ag parental 0.
CC(C)(C)OC(=O)C[C@@H]1C/C=C\C[C@@H](CC(=O)N[C@@H](CO)Cc2ccccc2)C(=O)NC[C@@H](c2ccccc2)OC1=O was read as CHRM1 PAM -12, CHO-K1 Ca PAM -6, M1 antag 18, M1 ag -8, CHO-K1 Ca antag -7 and M1 ag parental 4.
Screening O=C(Nc1ccccc1C(F)(F)F)C(O)(c1ccccc1)C1CCCCC1 (configuration not stated) returned CHRM1 PAM -12, CHO-K1 Ca PAM -9, M1 antag 7, M1 ag -9, CHO-K1 Ca antag -9 and M1 ag parental 0.
For Cc1cc(C)cc(N(C(=O)c2ccccn2)C(C(=O)NC2CCCCC2)c2ccncc2)c1 (configuration not stated) the results were CHRM1 PAM 4, CHO-K1 Ca PAM -24, M1 antag 5, M1 ag -4, CHO-K1 Ca antag 8 and M1 ag parental -1.
Screening Cc1c(C(=O)O)oc2c1C(O)CC(C)(C)C2 (configuration not stated) returned CHRM1 PAM 10, CHO-K1 Ca PAM 19, M1 antag 1, M1 ag -5, CHO-K1 Ca antag -3 and M1 ag parental 0.
For COc1ccc(-n2c(Cc3cccn3C)nnc2SCC(=O)Nc2ccccc2OC)cc1 the results were CHRM1 PAM 11, CHO-K1 Ca PAM -9, M1 antag 3, M1 ag 2, CHO-K1 Ca antag 1 and M1 ag parental 0.
For Cc1ccc(OCC(=O)Nc2nnc(C3CCCO3)s2)c(Br)c1 (configuration not stated) the results were CHRM1 PAM -15, CHO-K1 Ca PAM -15, M1 antag 37*, M1 ag -5, CHO-K1 Ca antag 6 and M1 ag parental -1.
Screening Cc1nc(CNC(=O)C2CCC(=O)N(CCc3ccc(Cl)cc3)C2)sc1C (configuration not stated) returned CHRM1 PAM 3, CHO-K1 Ca PAM 0, M1 antag -4, M1 ag -1, CHO-K1 Ca antag -4 and M1 ag parental 1.
CC(=O)c1ccc(NC(=S)NCCc2cccc(Cl)c2)cc1 was read as CHRM1 PAM -14, CHO-K1 Ca PAM -15, M1 antag 30, M1 ag 15, CHO-K1 Ca antag 6 and M1 ag parental 15*.
CCCOc1ccc(C(=O)NNC(=S)NC(=O)c2cccs2)cc1 was read as CHRM1 PAM -25, CHO-K1 Ca PAM -29, M1 antag 78*, M1 ag 92*, CHO-K1 Ca antag 44* and M1 ag parental 87*.
CN(Cc1ccccc1)C1CCN(Cc2ccccc2[N+](=O)[O-])CC1 was read as CHRM1 PAM -27, CHO-K1 Ca PAM -3, M1 antag 90*, M1 ag -8, CHO-K1 Ca antag 6 and M1 ag parental 1.
For CC1(C)CC(NC(=O)N2c3ccccc3Sc3ccccc32)CC(C)(C)N1 the results were CHRM1 PAM -24, CHO-K1 Ca PAM 10, M1 antag 50*, M1 ag -8, CHO-K1 Ca antag -8 and M1 ag parental 1.
`O=C(CN1CCc2ccccc21)Nc1ccc2c(c1)OCCCO2` gave CHRM1 PAM 3, CHO-K1 Ca PAM -14, M1 antag 4, M1 ag -3, CHO-K1 Ca antag 2 and M1 ag parental 1.
COc1cccc(CN(C)C(=O)c2cc(-c3ccc(OC)c(OC)c3)nc3ccccc23)c1 was read as CHRM1 PAM -3, CHO-K1 Ca PAM -4, M1 antag 29, M1 ag -2, CHO-K1 Ca antag 15 and M1 ag parental 5.
